# Source: PubChem
# CYP2C19 act: activators of human cytochrome P450 2C19. activation factor at 5 µM. 96,000 tested, under 10 active. AID 1025. P33261. recombinant CYP2C19, luciferin-H EGE luminescence; active compounds read high; 0 = fully inhibited enzyme, 1 = untreated enzyme;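 active means activation factor of at least 2 at 5 µM in the primary screen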;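 further: 0 = wells with 2.5 mM tranylcypromine and 1 = vehicle-only wells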
# Target sequence (P33261 whole entry, looked up): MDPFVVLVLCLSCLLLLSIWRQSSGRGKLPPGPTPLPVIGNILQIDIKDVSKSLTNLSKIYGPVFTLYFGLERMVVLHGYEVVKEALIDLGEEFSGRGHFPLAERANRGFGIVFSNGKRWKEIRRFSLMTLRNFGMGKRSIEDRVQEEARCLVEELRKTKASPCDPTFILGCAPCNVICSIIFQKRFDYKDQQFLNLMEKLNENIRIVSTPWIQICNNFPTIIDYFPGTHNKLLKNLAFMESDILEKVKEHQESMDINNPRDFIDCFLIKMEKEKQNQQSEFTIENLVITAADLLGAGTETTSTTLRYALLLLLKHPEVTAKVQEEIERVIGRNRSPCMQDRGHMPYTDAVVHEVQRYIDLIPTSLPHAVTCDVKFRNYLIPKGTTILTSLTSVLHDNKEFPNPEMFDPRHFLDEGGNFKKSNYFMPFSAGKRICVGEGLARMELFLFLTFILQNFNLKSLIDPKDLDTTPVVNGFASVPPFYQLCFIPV
# CYP2C9 inh: human CYP2C9 inhibition. hit rate 20% among 96,000. inhibition, % at 5 µM. CYP2C9 Supersomes, luciferin-H conversion, luminescence. AID 777;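 active means blocking of liver enzyme CYP2C9 beyond about 50% at 5 µM, limit read from the data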
# CYP2C9 act: CYP2C9 (human) activation. P11712. recombinant CYP2C9, luciferin-H conversion, luminescence; active compounds read high; factor 1 = untreated enzyme, 0 = blocked. activation factor at 5 µM. hit rate 1.4% among 96,000;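 active means activation factor of 2 or more for CYP2C9 at a 5 µM dose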;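 further: 0 = sulfaphenazole-blocked wells and 1 = vehicle-only wells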
# PostGolgi ctrl: inhibits growth of the yeast control strain | efflux-deficient yeast background strain, growth absorbance A615, 16 h | inhibition, % at 10 µM | hit rate 5% among 98,000 | AID 738
# CYP2C19 inh: human CYP2C19 inhibition; P33261; CYP2C19 Supersomes, luciferin-H EGE luminescence, 30 min; inhibition, % at 5 µM; hit rate 21% among 96,000; AID 778;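 active means CYP2C19 inhibition above a set limit at 5 µM in the primary screen, cut at about 50% in these data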;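 further: plate controls were negative control wells for no effect and 2.5 mM tranylcypromine positive control for full effect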
# PostGolgi yeast: growth inhibition of a yeast mutant, post-Golgi transport screen. post-Golgi transport phenotypic cell assay. inhibition, % at 10 µM. hit rate 0.9% among 98,000;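 further: yeast cells grown in 1536-well plates; yeast grown about 18 h at 30C before absorbance read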
# An asterisk follows results filed as active; · = not tested or not shown. Sampled rows, rich in hits. Any-hit rate of the full collection: about 32%. Unless noted, no stated cut-off is given here; in the data, active means inhibition above about 30%; inactive means the rest.
SMILES,CYP2C19 act,CYP2C9 inh,CYP2C9 act,PostGolgi ctrl,CYP2C19 inh,PostGolgi yeast
CCOC(=O)c1c(-c2ccc(C)o2)csc1NC(=O)COC(=O)c1cccs1,·,·,·,-2,·,1
COc1ccc(C)cc1NC(=O)C1CC(=O)OC12CCCCC2 (configuration not stated),0.2,3,1,12,78*,-3
CCS(=O)(=O)N1CCN(C(=O)c2ccco2)CC1,0.9,-6,1.1,4,10,-5
CCCNC(=O)N1CCC(C(=O)c2ccc(Cl)cc2)CC1,0.9,11,0.9,9,7,2
O=C(OCCN1C(=O)c2ccccc2C1=O)c1cccs1,0.5,28,0.7,5,46,-5
O=C(CCN1C(=O)c2ccncc2C1=O)NCc1ccc(Cl)cc1,1,19,0.8,5,-3,-2
CCn1c(=O)c(C(=O)NCc2ccc(OC)cc2)c(O)c2ccccc21,0.6,68*,0.3,0,36,-4
Cc1nnc(SCCn2c(Br)nc3c2c(=O)[nH]c(=O)n3C)s1,1,14,0.9,0,1,0
C=CCn1c(SCC(=O)Nc2ncc(Cc3cc(C(F)(F)F)ccc3Cl)s2)nnc1-c1ccncc1,0.6,21,0.8,-6,38,2
CC(C)Nc1nc(SCC(=O)Nc2ccccc2)nc(N2CCOCC2)n1,0.2,84*,0.2,8,82*,-2
O=C(c1csc2ccccc12)n1cccn1,0.9,-6,1.1,6,6,4
O=C(CN1C(=O)c2ccccc2C1=O)c1ccccc1,0.7,51*,0.5,10,26,6
CCOc1ccc(C(CCc2ccccc2)NC(=O)c2ccccc2OC)cc1OCC (configuration not stated),0.4,85*,0.2,6,64*,-4
C=CCn1c(-c2cccs2)nc2ccccc21,0.3,38,0.6,6,66*,3
NC(=O)c1ccsc1NC(=O)COC(=O)Cc1ccsc1,0.6,49,0.5,20,40,0
CC(C)c1nnc(NC(=O)C2CCN(c3nc4ccccc4s3)CC2)s1,1,1,1,34*,3,5
O=C(CN1c2ccccc2Sc2ccccc21)NNC(=S)Nc1ccc(Cl)cc1Cl,1,80*,0.2,4,-1,-3
COC(=O)c1ccc(-c2ccco2)n1Cc1cccc(C)c1,0.4,81*,0.2,8,60*,-5
COc1ccc(CCNc2ncnc3[nH]ncc23)cc1OC,0.7,25,0.7,2,30,-3
NC(=O)C1CCN(C2CC(=O)N(c3ccc(F)c(Cl)c3)C2=O)CC1 (configuration not stated),1,8,0.9,-1,-3,-8
CCN1CCc2c(sc(N)c2C#N)C1,1,5,1,11,0,2
Cc1c(C(=O)C(C)C)n(C)c2ccccc12,1,-12,1.1,6,1,0
COC(=O)c1cc(Br)c(=O)n(CCC2=CCCCC2)c1,0,85*,0.2,0,96*,6
N#C/C(=C\c1ccc(N2CCOCC2)o1)c1ccccc1,0.9,25,0.7,8,14,-9
COc1ccc(/C=N/NC(=O)C2c3ccccc3Oc3ccccc32)c(OC)c1,0.9,4,1,2,9,1
COc1ccc(CCc2nc(C)ccc2O)cc1,0.2,66*,0.3,0,83*,-7
CCOC(=O)Cn1c(=O)oc2cc(S(=O)(=O)Nc3ccc(N(CC)CC)cc3C)ccc21,0.3,61*,0.4,9,67*,-1
CCS(=O)(=O)N1Cc2ccccc2CC1C(=O)Nc1ccc(C)cc1 (configuration not stated),0.1,61*,0.4,1,86*,-7
Cc1ccc(-c2ccc(CCC(=O)O)n2Cc2ccco2)cc1,0.7,57*,0.4,12,32,-2
COCCOCCn1c(CCCO)nc2ccccc21,1.2,-21,1.2,4,-19,-2
